Bioassay records from PubChem.
aSyn rescue: qHTS of alpha-syn Inhibitors | hit rate 0.14% among 370,000 | Yeast expressing alpha-synuclein, growth rescue, BacTiter-Glo, 24 h | Potency, µM (highest dose often 46.1 µM), for inactives: top-dose growth rescue (activation), actives largely listed as activators | AID 652106, 2013; also: % of control where 0% means no effect; nearly all actives have a fitted effect of over 65% in size
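Screening used galactose-induced yeast with toxic alpha-synuclein levels, exposed to compound for 24 hr at 30 deg C. Cell growth, read with BacTiter-Glo luminescence, gave the measured signal.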
ClpP mod: qHTS Assay for Activators of ClpP | hit rate 1.9% among 340,000 | Potency, µM (highest dose often 57.5 µM), for the others: at the top dose activity change, negative = active | purified B. subtilis ClpP, FRET peptide cleavage, 20 min | ATP-dependent Clp protease proteolytic subunit (Bacillus subtilis (strain 168)), P80244; active = well fitted falling curve with a large enough effect; inconclusive = small, poorly fitted or top-dose-only effect; inactive = no such curve, though single readings can be large or run the other way; also: the source files actives as falling curves though it sought activators and does not explain the sign; nearly all actives have a fitted effect of over 65% in size
Target sequence (P80244 whole entry, looked up): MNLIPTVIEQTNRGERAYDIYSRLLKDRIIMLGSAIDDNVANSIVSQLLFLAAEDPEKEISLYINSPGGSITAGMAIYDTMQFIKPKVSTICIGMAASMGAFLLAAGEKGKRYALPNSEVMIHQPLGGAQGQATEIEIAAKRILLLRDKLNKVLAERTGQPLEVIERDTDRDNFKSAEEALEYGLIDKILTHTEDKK
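ClpP 10 microg/mL final, pH 8 Tris/KCl buffer with BSA, glycerol, Tween-20; compound pinned in; FRET-FV substrate; RT 20 min; Ex320/Em430; ΔFRET vs ADEP 5.8 microM, DMSO, no enzyme.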
TDP43 rescue: qHTS of TDP-43 Inhibitors; hit rate 1.8% among 410,000; TDP-43 expressing yeast growth rescue, BacTiter-Glo, 24 h; Potency, µM (highest dose often 46.1 µM), for the others: top-dose growth rescue (activation), usual class: activators; also: % of control where 0% means no effect; nearly all actives have a fitted effect of over 50% in size
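Cell-based yeast growth screen: TDP-43 expression induced in galactose, inoculum OD600=0.02 after raffinose pregrowth to mid-log. Read-out BacTiter-Glo luminescence at 24 hr, 30 deg C; inhibition of toxicity seen as signal increase.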
MmCpn inh: Inhibitors of TCP-1 ring complex (TRiC) of Methanococcus maripaludis (MmCpn): qHTS; AID 504842, 2011; purified Mm-Cpn ATPase, ADP Transcreener TR-FRET; Potency, µM (series often up to 76.9 µM), for the others: top-dose activity, negative = inhibition, usual class: inhibitors; hit rate 0.031% among 330,000; also: % is scaled to controls: 0 for no effect and ±100 for the full control effect; nearly all actives have a fitted effect of over 80% in size
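ATPase turnover read by TR-FRET ADP competition (Eu cryptate antibody/ADP-d2, 665/590 nm): 10uM ATP final, 25nM Mm-CPN final, 30 min 37degC after 10-min compound preincubation, pH 7.4 Tris/KCl/MgCl2/DTT buffer.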
FUS suppressor: qHTS for Suppressors of FUS Proteinopathy: Primary screen using FUS-linked yeast assay; S. cerevisiae FUS-expressing, growth rescue, OD600, 24 h; Potency, µM (series often up to 76.6 µM), usual class: activators; hit rate 0.24% among 390,000; AID 1347120, 2019;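 also: plate controls were DMSO vehicle for no effect and reference control for full effect; nearly all actives have a fitted effect of over 55% in size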
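Yeast FUS proteinopathy model; galactose-induced FUS (2%), starting OD 0.005. Cpds in dilution series, 24hr, 30C, 99% humidity. Abs 600 nm growth. Pos ctrl CP55940 (top 92uM final); neg ctrl DMSO.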
Abeta rescue: qHTS for compounds that reverse cellular toxicity of Amyloid beta (A-beta) peptide in yeast: Primary Screen; yeast expressing A-beta42, growth rescue, OD600, 48 h; response scale: 0% DMSO, 100% iron-clioquinol control; Potency, µM (highest dose often 46.1 µM), usual class: activators; hit rate 0.063% among 410,000; also: nearly all actives have a fitted effect of over 55% in size
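Yeast A-beta toxicity model in growth medium with pinned compounds, 48 h at 30 C; growth read as absorbance at 600 nm. Normalized to FeCl3/clioquinol equimolar mix (positive) and DMSO (negative).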
* marks the source's active call; other numbers are inactive results; [ ] = another dose, or the depositor's remark. Most compounds without a hit are left out; they make up all but 3.6% or so of the library. Unless noted, calls follow the shape of the dose curve; as a rule, active = well fitted curve in the direction sought with a large enough effect; inconclusive = small, poorly fitted or top-dose-only effect, or another doubt; inactive = no such curve, though single readings can be large; an effect the other way counts as inactive or inconclusive. Potency is read from the fitted curve at half-maximal effect.

For Nc1nc(-c2cc(Cl)cc(Cl)c2OC(F)F)cs1 the results were aSyn rescue 1.5%, ClpP mod -2.1%, TDP43 rescue 15.8µM*, MmCpn inh -1.1%, FUS suppressor inactive and Abeta rescue inactive.
Screening Cc1ccc(C)c(N2CCN(C(=O)Cn3ncc4ccsc4c3=O)CC2)c1 returned aSyn rescue 15.8µM*, ClpP mod -0.9%, TDP43 rescue -5.9%, FUS suppressor inconclusive and Abeta rescue inactive.
Screening Cc1cc2cc(C#N)c(N3CCN(S(C)(=O)=O)CC3)nc2cc1C returned aSyn rescue -0.1%, ClpP mod 20µM*, TDP43 rescue 13.7%, MmCpn inh -5.5% and Abeta rescue inactive.
For CC(=O)C[C@H]1c2cc(F)cc(F)c2S(=O)(=O)N1C1CCN(Cc2ccccc2)CC1 the results were ClpP mod -0.3%.
COC(=O)c1sccc1S(=O)(=O)N(CC(=O)Nc1ccccc1C)c1ccc(Cl)cc1 was read as ClpP mod -2.9%, TDP43 rescue -9.6%, FUS suppressor 31.6µM* and Abeta rescue inactive.
CN(C)c1ccc(-c2noc(-c3ccccc3O)n2)cc1 was read as aSyn rescue -4.2%, ClpP mod 10µM*, TDP43 rescue 2.6%, MmCpn inh -2.3%, FUS suppressor inactive and Abeta rescue inactive.
Screening COc1ccc(NC(=O)CCCC(=O)O)cc1Cl returned aSyn rescue -1.2%, ClpP mod 0.4%, TDP43 rescue -17.4%, MmCpn inh -6.4%, FUS suppressor inactive and Abeta rescue inactive.
Screening CCOC(=O)c1sc2nc3c(cc2c1N)COC(C)(CC)C3 (stereo not given) returned ClpP mod -9.9%, TDP43 rescue 11.2µM*, MmCpn inh 0.3%, FUS suppressor inactive and Abeta rescue inactive.
`COc1ccc(N=c2oc3cc(O)ccc3cc2C(=O)NCC2CCCO2)cc1` (stereo not given) gave aSyn rescue 1.1%, ClpP mod -19.9%, TDP43 rescue 21.4%, MmCpn inh -2.8%, FUS suppressor inactive and Abeta rescue inactive.
Screening COc1ccccc1C1=CC(=O)C[C@H](c2ccc(Cl)cc2)C1 returned aSyn rescue 11.1%, ClpP mod -0.5%, TDP43 rescue inconclusive, MmCpn inh 0.4%, FUS suppressor inconclusive and Abeta rescue inactive.
`CCn1c(C(=O)NCc2ccc(OC)cc2)cc2sc(Cl)cc21` gave ClpP mod 1.1%, TDP43 rescue 2.5%, FUS suppressor inactive and Abeta rescue inactive.
`COc1ccc(C2=CC(c3cccc(C)c3)n3nnnc3N2)cc1` (stereo not given) gave aSyn rescue 2.2%, ClpP mod 31.6µM*, TDP43 rescue inconclusive, FUS suppressor inactive and Abeta rescue inactive.
Screening CCSc1nc2ccccc2n1C(=O)/C=C/c1ccc(OC)c(OC)c1 returned aSyn rescue 0.9%, ClpP mod 14.1µM*, TDP43 rescue 2.4%, MmCpn inh inconclusive and Abeta rescue inactive.
For COc1cccc(/C=C/C(=O)c2cccc([N+](=O)[O-])c2)c1 the results were aSyn rescue 17.7%, TDP43 rescue 9.8%, MmCpn inh -1.0%, FUS suppressor inactive and Abeta rescue inactive.
`Cc1cccc(CNC(=O)Cn2nc(C)c3nn(-c4ccc(Cl)cc4)c(C)c3c2=O)c1` gave ClpP mod -3.6%, TDP43 rescue 10.7%, FUS suppressor inactive and Abeta rescue inactive.
For COc1cc(Cc2ccc(N)c(OC)c2)ccc1N the results were aSyn rescue -3.3%, ClpP mod 1.2%, TDP43 rescue -20.3%, MmCpn inh -0.2%, FUS suppressor inactive and Abeta rescue inactive.
`COc1ccc([C@H]2CC(=O)C=C(c3cccc(OC)c3)C2)cc1` gave aSyn rescue 0.2%, ClpP mod 0.0%, TDP43 rescue 11.2µM*, MmCpn inh 1.3%, FUS suppressor inactive and Abeta rescue inactive.
`CCOC(=O)c1ccccc1NC(=O)CSc1cn(CC(=O)N2CCCCC2)c2ccccc12` gave ClpP mod 0.4%, TDP43 rescue 0.0%, FUS suppressor inactive and Abeta rescue inactive.
Screening O=C(NNc1cc(Cl)cc(Cl)c1)c1sccc1Cl returned aSyn rescue 1.5% and ClpP mod 0.8%.
`COc1ccc(N/N=C(/C(C)=O)N2CCCc3ccccc32)cc1` gave aSyn rescue -2.9%, ClpP mod 0.4%, TDP43 rescue 20µM*, MmCpn inh -0.6%, FUS suppressor inactive and Abeta rescue inactive.
COc1ccc(Nc2cc3n(c(=O)n2)CCc2cc(OC)c(OC)cc2-3)cc1 was read as aSyn rescue 0.8%, ClpP mod -0.5%, TDP43 rescue 9.0%, MmCpn inh 0.5%, FUS suppressor inactive and Abeta rescue inactive.
`N#Cc1ccccc1COC(=O)CCN=C1NS(=O)(=O)c2ccccc21` gave aSyn rescue -9.7%, TDP43 rescue -15.3%, MmCpn inh 0.2%, FUS suppressor inactive and Abeta rescue inactive.
Screening CCOc1ccc(NC(=O)CN2C(=O)C(c3ccccc3)=NC23CCCCCC3)cc1 returned ClpP mod 0.8%, TDP43 rescue 16.4%, FUS suppressor inactive and Abeta rescue inactive.
ONC(=Nc1ccccc1)c1ccc(Cl)cc1 was read as aSyn rescue 7.6%, ClpP mod 0.7%, TDP43 rescue 12.6µM*, MmCpn inh 2.9%, FUS suppressor inactive and Abeta rescue inactive.
For CN(C)/[N+]([O-])=N/Oc1cc(F)c([N+](=O)[O-])cc1[N+](=O)[O-] the results were aSyn rescue -23.0%.
`CCOC(=O)[C@@H]1[C@H]2COc3ccccc3[C@H]2N2C(=O)N(c3ccc(Cl)cc3)C(=O)[C@]12C` gave aSyn rescue -6.1%, ClpP mod 1.8%, TDP43 rescue 35.5µM*, MmCpn inh 1.9%, FUS suppressor inconclusive and Abeta rescue inactive.
For S=C1SCN(Cc2ccco2)CN1Cc1ccco1 the results were aSyn rescue -19.6%, TDP43 rescue inconclusive, MmCpn inh -1.0%, FUS suppressor inactive and Abeta rescue inactive.
Screening COc1ccc(/C=C/C(=O)N2CCCc3ccccc32)cc1 returned aSyn rescue -1.0%, ClpP mod 1.7%, TDP43 rescue 20µM*, MmCpn inh 1.4% and Abeta rescue inactive.
`CCN(CC)S(=O)(=O)c1ccc2oc(C(=O)NCc3ccccc3OC)c(C)c2c1` gave ClpP mod -0.9%, TDP43 rescue inconclusive, FUS suppressor inactive and Abeta rescue inactive.
